“And” between values parts separate entries of the source, which are not always exact repeats. Equal entries are not always repeated. Out of some 16,000 compounds screened, about 5,700 (36%) were called active. Another 24% or so got no clear call; they are omitted. Calls come from the whole dose curve; as a rule, active = well fitted curve in the direction sought with a large enough effect; inconclusive = small, poorly fitted or top-dose-only effect, or effect the other way; inactive = no such curve, though single readings can be large or run the other way. This is one part of the list.
The compounds below were run against Cytochrome P450 1A2 (Homo sapiens) (UniProt P05177) (assay: Cytochrome panel assay with activity outcomes). Conditions: recombinant CYP, pro-luciferin dealkylation, luminescence, p450-cyp1a2; series mostly up to 57.1 µM; activity, negative = inhibition: at the top concentration.
Cytochrome P450 1A2 (Homo sapiens), sequence (P05177 whole entry, looked up): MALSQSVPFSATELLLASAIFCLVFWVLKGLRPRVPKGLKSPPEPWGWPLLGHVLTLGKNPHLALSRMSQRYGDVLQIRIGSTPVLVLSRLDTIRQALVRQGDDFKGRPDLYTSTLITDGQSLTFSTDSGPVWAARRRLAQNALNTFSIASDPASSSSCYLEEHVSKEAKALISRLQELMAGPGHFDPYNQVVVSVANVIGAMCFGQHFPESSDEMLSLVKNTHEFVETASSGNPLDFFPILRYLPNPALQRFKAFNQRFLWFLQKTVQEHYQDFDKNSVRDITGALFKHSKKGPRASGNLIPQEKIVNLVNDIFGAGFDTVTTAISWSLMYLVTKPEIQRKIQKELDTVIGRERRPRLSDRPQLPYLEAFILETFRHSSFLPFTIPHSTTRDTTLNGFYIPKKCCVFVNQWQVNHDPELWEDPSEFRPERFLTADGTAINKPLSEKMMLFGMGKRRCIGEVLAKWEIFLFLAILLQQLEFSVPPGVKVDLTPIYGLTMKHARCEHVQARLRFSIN
% is set by controls: 0 for no effect and ±100 for the full control effect.

Compound	activity, negative = inhibition	AC50
COc1ccc(CSC2=C(C#N)C(=O)NC3(CCCCC3)S2)cc1	-5.77% [at 2.29 µM] (inactive)	
CCCCCCCCCCCCCCCCCCNC(=O)OC[C@@H](COP(=O)([O-])OCC[n+]1ccsc1)OC	16.8% (inactive)	
N#Cc1c(-c2ccccc2)cc(-c2ccccc2)nc1SCc1nnc(-c2ccccc2)o1	-19.9% (inactive)	
N#CCCn1nnc2ccccc21	-20.3% (inactive)	
Cc1ccc(S(=O)(=O)N2CCN(Cc3ccccc3C(F)(F)F)CC2)cc1	-21.7% (inactive)	
CCNS(=O)(=O)c1ccc(NC(=O)c2cc(C(F)(F)F)nn2C)cc1	-22.7% (inactive)	
c1ccc(-c2nc(CSc3n[nH]c(-c4cccs4)n3)cs2)cc1		2.82 µM (active)
C[C@@H]1CCCN(CP(=O)(c2ccccc2)c2ccccc2)C1	-3.49% [at 11.4 µM] (inactive)	
CC(C)=NO[C@@H](C)CN1CCCCc2nc(C)c(C)cc21	-10.5% [at 11.4 µM] (inactive)	
COc1ccc(C(=S)Nc2ccccc2)cc1		0.631 µM (active)
C=CCNC(=S)N/N=C/c1ccc(OCc2ccccc2)cc1		14.1 µM (active)
N#C/C(=N\O)c1nc(-c2ccccc2)cs1		6.31 µM (active)
Cc1ccc(/C(N)=N/OC(=O)Cc2cccs2)cc1		15.8 µM (active)
O=C1c2ccccc2NC(c2ccc(F)cc2)N1Cc1ccco1 (centres undefined)		25.1 µM (active)
CS(=O)(=O)c1cnc2c(-c3ccc(F)cc3)cnn2c1N		3.55 µM (active)
O=C(O)C1CCCCC1C(=O)Nc1ccccc1Cl (centres undefined)	-11.2% (inactive)	
O=C1C[C@@H](O)[C@@H](O)[C@H]2[C@@H]3C(=O)N(Cc4ccccc4)C(=O)[C@@H]3CC[C@H]12	7.93% [at 11.4 µM] (inactive) and -5.24% [at 11.4 µM] (inactive)	
c1nc(NCCN2CCOCC2)c2cc(-c3ccoc3)ccc2n1		12.6 µM (active)
CCN1C(=O)CC(N2CCN(CC(=O)NC(C)C)CC2)C1=O (centres undefined)	6.61% (inactive)	
COc1cc(NC(=O)c2cc3nc(-c4ccccc4)cc(-c4ccccc4)n3n2)cc(OC)c1OC	-5.57% (inactive)	

Compound	activity, negative = inhibition	AC50
O=C(Nc1ccccc1)N1CC2(CCN(C(=O)c3cc(C(F)(F)F)cc(C(F)(F)F)c3)CC2)C1	-6.53% (inactive)	
CCOC(=O)c1ccc(NC(=O)C2CCCO2)cc1 (centres undefined)		2.51 µM (active)
N[C@H](CCC(=O)NCC(=O)O)C(=O)O	-17.4% (inactive)	
Cc1ccc(NC(=S)N2CCN(C3CCCCC3)CC2)cc1	-15.9% (inactive)	
Cc1[nH]nc2nc(SCC(=O)NCC3CCCO3)n(-c3ccc(Br)cc3)c(=N)c12 (centres undefined)		10 µM (active)
O=C(Cn1cnc2ccccc2c1=O)Nc1nnc(SCc2ccccc2)s1	-19.6% (inactive)	
C=CCNS(=O)(=O)c1cccc2cc(C(=O)O)c(O)cc12		1.58 µM (active)
Cc1cc(NC(=O)CSc2nc3ccccc3c(=O)n2CCCC(=O)NCc2ccco2)n[nH]1	-16% (inactive)	
CC1=CC(C)(C)NC(=S)N1c1cccc(C)c1	-11.6% (inactive)	
O=c1cc(-c2ccccc2)[nH]n1-c1ccc([N+](=O)[O-])cc1		22.4 µM (active)
CCN1C(=O)[C@H]2[C@@H]3[C@H](O)[C@H](O)CC(=O)[C@H]3CC[C@H]2C1=O	-11.3% [at 11.4 µM] (inactive) and -4.71% [at 11.4 µM] (inactive)	
Cc1cccc(-n2c(Cn3nc(C)c([N+](=O)[O-])c3C)n[nH]c2=S)c1	1.39% (inactive)	
O=[N+]([O-])c1ccc2nc(-c3ccc(Cl)cc3)n(OCc3ccccc3)c2c1		2.51 µM (active)
COc1ccc2[nH]cc(CCNc3ncncc3-c3cccnc3)c2c1		0.316 µM (active)
O=[N+]([O-])c1ccc2nc(-c3ccccc3)n(OCc3ccc(Cl)cc3)c2c1		2.24 µM (active)
Cn1ncc2c(Cl)ncnc21	-5.24% [at 11.4 µM] (inactive)	
Nc1ccc(O)c(C(=O)O)c1	-7.04% [at 25.6 µM] (inactive)	
CN(C)c1ccccc1CN1CCCN(Cc2ccccc2N(C)C)C1c1ccncc1	3.06% [at 11.4 µM] (inactive)	
Cc1c(N2C(=O)CS/C2=N\N=C\c2ccc(Cl)cc2)c(=O)n(-c2ccccc2)n1C	-14.7% (inactive)	
CC1=CC2=NC(=O)CC(C)(C(=O)N(CC(=O)NC(C)(C)C)Cc3cccs3)N2C=C1 (centres undefined)	11.6% (inactive)	

Compound	activity, negative = inhibition	AC50
N#CC(=C1CCCC1)c1nc(-c2ccccc2)cs1		0.631 µM (active)
Clc1ccccc1NN(Cc1ccncc1)c1ccccc1Cl		5.01 µM (active)
CN(Cc1ccco1)c1ncnc2ccc(-c3ccoc3)cc12		2.51 µM (active)
N#Cc1c(-c2ccccc2)nc2n(c1=O)CCS2		3.16 µM (active)
CC(=O)Nc1ccc([N+](=O)[O-])cn1		17.8 µM (active)
FC(F)(F)c1nnc(-c2ccccc2)nc1Sc1ccccc1		1.41 µM (active)
NCC[C@H](N)C(=O)O	-8.87% [at 2.29 µM] (inactive)	
COC(=O)c1cc2c(ccn2-c2ccc(F)cc2)n1CC(C)C		0.501 µM (active)
Cn1c(=S)c2[nH]c(SCCN3CCCC3)nc2n(C)c1=O	-29.7% [at 2.29 µM] (inactive)	
CSc1nc2ccccc2cc1/C=C(\C#N)c1cccc(C)c1		3.55 µM (active)
CCOC(=O)c1cncc(C(=O)O)c1	-1.87% (inactive)	
CN(C)c1nc(-c2ccccc2C(F)(F)F)nc2ccccc12		0.251 µM (active)
O=C1Nc2ccc(F)cc2C12SCCS2		15.8 µM (active)
OCCCN=C1CCCCC1	-9.6% [at 11.4 µM] (inactive)	
COc1ccc(Oc2ncc3nc(-c4cccs4)c(=O)n(-c4ccccc4)c3n2)cc1		3.16 µM (active)
CCOc1ccc(NC(=O)N2CCC(C(N)=O)(N3CCCCC3)CC2)cc1	-1.35% (inactive)	
CCc1ccccc1NC(=O)CSc1nc(-c2ccccc2)nn1C(=O)c1cccc([N+](=O)[O-])c1		3.16 µM (active)
Cc1cc(Cl)ccc1OCC(=O)Nc1nc(N)nc(N)n1	2.06% [at 2.29 µM] (inactive)	
COc1ccc(F)cc1S(=O)(=O)NC(Cc1ccccc1)C(N)=O (centres undefined)	-11.3% (inactive)	
